Where “and” joins values, the source holds several entries; their conditions need not be identical. Equal values may be shown once. Records with an inconclusive call do not appear. The source holds several records for some structures; these can differ, active in one and inactive in another. Calls of active or inactive are those of the source. Calls come from the whole dose curve; as a rule, active = well fitted activation curve with a large enough effect; inconclusive = small, poorly fitted or top-dose-only effect; inactive = no such curve, though single readings can be large or run the other way. Numbered stars: 1 amine (or outer) side, 2 acyl side, 3 side chain; on linkers, the order of the positions; unused ones are H or OH. Square brackets hold non-standard residues; d marks the D form. Peptide text beside a SMILES is read from it. X5 = O=C([C@@H](CC(O)CCl)O[*:1])[*:2]; aIle = CC[C@@H](C)[C@H](N)C(=O)O; NMeV = CN[C@H](C(=O)O)C(C)C; NMeA = CN[C@@H](C)C(=O)O; βAla = NCCC(=O)O
biological target: Cellular tumor antigen p53 (Homo sapiens) (UniProt P04637); test: Primary qHTS for small molecule compounds that upregulate eGFP-tagged delta133p53alpha (in N-terminal) cells. (AID 2060322); settings: NCI-H358 eGFP-delta133p53alpha fluorescence, 24 h; activation: stronger effect = higher value; note: nearly all actives have a fitted effect of over 75% in size;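 for activation: cells pre-induced with doxycycline then dosed without doxycycline; series mostly up to about 56 µM; 0% = DMSO vehicle and 100% = reference activator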
From the text: Assay Development and Screening Technology
National Center for Advancing Translational Sciences (NCATS),
National Institute of Health (NIH), Rockville, Maryland
Cellular senescence (CS) is one of the hallmarks of aging and age-related diseases. Senescent cells are characterized by an irreversible growth arrest, an increase in senescence-associated beta-galactosidase (SA-beta-gal) activity and p16INK4a expression, an activation of the DNA damage response pathways, and the emergence of a senescence-associated secretory phenotype (SASP).
Delta133p53alpha, a human/primate-specific p53 protein isoform, delays or inhibits the induction of CS and SASP in various types of human cells, including progeria-derived fibroblasts, primary normal astrocytes, and CD8+ T lymphocytes. Induction of delta133p53alpha with small molecule compounds may provide therapeutic opportunities for inhibition of senescence/SASP-associated pathologies in progeria syndromes, astrocyte-mediated neuroprotection in neurodegenerative diseases, and possibly prevention and treatment of a wider range of senescence- and aging-associated diseases.
Here we report the development and validation of a cell-based quantitative high throughput screening (qHTS) assay in 1,536-well format. This qHTS assay uses the NCI-H358 cell line with doxycycline-inducible expression of enhanced green fluorescent protein (eGFP)-tagged delta133p53alpha, which allows efficient and highly quantitative measurement of the protein levels.
PROTOCOL TABLE (as described by Inglese J, Shamu CE and Guy RK. 2007)
SEQUENCE No. (e.g., 1, 2, 3, etc.); […] (e.g., Cells, Incubation, Reagent, etc.); VALUE; DESCRIPTION.
1; Cells; 4uL; 800 doxycycline treated cells / well in doxycycline-free media, 1536-well black, clear-bottom low base Aurora microplates.
2; Compounds; 23 nL; Kalypsis pin tool (Wako) equipped with 1536-well pin heads, 5-azacytidine positive control.
3; Incubation; 24 hr; 37C, 5% CO2; 95% relative humidity.
4; Aspiration; 1x; BioTek EL406 washer dispenser (Agilent).
5; Fixing; 3.5% paraformaldehyde, BioTek EL406 washer dispenser (Agilent).
6; Washing; 1x PBS; BioTek EL406 washer dispenser (Agilent).
7; Nuclei staining; 1:1000 dilution of Hoechst 33342 (Thermofisher), BioTek EL406 washer dispenser (Agilent).
8; Incubation; 20 min; in the dark at room temperature.
9; Washing; 2x, 1x PBS (ThermoFisher), BioTek EL406 washer dispenser (Agilent).
10; Reagent; 10 uL; 1x PBS per well, sealed with clear adhesive tape.
NOTES (numbers refer to sequence numbers above).
1. NCI-H358 cells expressing eGFP-tagged delta133p53alpha were grown in T75 culture flasks and treated with doxycycline for 24h, at 10 ng/ml for eGFP-D133p53a cells (N-terminal cell) and 100 ng/ml for D133p53a-eGFP cells (C-terminal cells). Cells were trypsinized, counted using a Counted 3 Automated Cell Counter (Thermo Fisher), and diluted to a concentration of 200,000 cells/ml. A Multidrop Combi Reagent Dispenser (ThermoFisher) was used to dispense 800 cells/well in […] of doxycycline-free media, into 1536-well black/clear bottom low base plates (AuroraMicroplates).
2. After plating cells, 23 nl of compound library, DMSO vehicle control or positive control (5-azacytidine) were transferred by Pin Tool (Wako). The plate map layout was the same for each plate: (column 1) non-doxycycline treated cells + DMSO vehicle control; (column 2) doxycycline treated cells + DMSO vehicle control baseline; (column 3) doxycycline treated cells + positive control 57.5 uM final concentration 5-azacytidine; (column 4) doxycycline treated cells + serial dilution of 5-azacytidine, 16-point 1:2 titration spanning 1.8 nM to […] final concentration; (columns 5-48) doxycycline treated cells + titration of library compounds.
3. Cells were incubated at 37 °C, 5 % CO2, 95% RH with breathable metal lid for 24h.
4-10. […] After two washes, 10 ul of 1X PBS (Thermo Fisher) was dispensed to each well. Clear adhesive plate seals (VWR) were applied and plates stored at 4 °C.
11. […]
Potency is the fitted concentration of half-maximal effect.

Chain of Cellular tumor antigen p53 (Homo sapiens) (P04637 whole entry, looked up): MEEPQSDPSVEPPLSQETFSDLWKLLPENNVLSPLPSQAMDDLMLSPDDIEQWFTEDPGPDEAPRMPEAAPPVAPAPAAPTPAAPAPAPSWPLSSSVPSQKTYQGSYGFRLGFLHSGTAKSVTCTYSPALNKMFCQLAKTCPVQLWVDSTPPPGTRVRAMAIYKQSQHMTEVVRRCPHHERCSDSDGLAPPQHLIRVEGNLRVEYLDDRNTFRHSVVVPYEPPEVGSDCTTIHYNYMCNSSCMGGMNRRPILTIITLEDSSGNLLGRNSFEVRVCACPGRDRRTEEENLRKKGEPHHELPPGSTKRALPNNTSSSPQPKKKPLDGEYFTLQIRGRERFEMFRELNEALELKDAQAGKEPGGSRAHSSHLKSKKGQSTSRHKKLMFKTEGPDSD

SMILES | activation | Potency
COC[C@@H](NC(C)=O)C(=O)NCc1ccccc1 | -5.83% (inactive) | 
CCC(=O)O[C@@H]1C=C2CCC3C(CCC4(C)C3CC[C@@H]4OC(=O)CC)C2CC1 (stereo not given in full) | 6.21% (inactive) | 
C[C@]12CCC(=O)C(O)=C1CC[C@@H]1[C@@H]2CC[C@]2(C)C(=O)CC[C@@H]12 | 6.69% (inactive) | 
O=C1CC[C@@]2(O)C3Cc4ccc(O)c5c4C2(CCN3CC2CC2)[C@H]1O5 (stereo not given in full) | -10.4% (inactive) | 
NC(=O)CN1CCCC1=O | -3.35% (inactive) and 1.41% (inactive) | 
CCC(C)(C#N)O[C@@H]1O[C@H](CO)[C@@H](O)[C@H](O)[C@H]1O (stereo not given in full) | 16.8% (inactive) | 
CC(C)(C)c1cc(C=C(C#N)C#N)cc(Br)c1O | 19.6% (inactive) | 
COC1(C[S@@](=O)c2ccccc2)CCN(CCc2c[nH]c3ccc(F)cc23)CC1 | -6.68% (inactive) | 
CC1=C2C[C@H]3[C@@H](CC=C4C[C@@H](O)CC[C@@]43C)[C@@H]2CC[C@]12O[C@@H]1C[C@H](C)CN[C@H]1[C@H]2C | 2.39% (inactive) | 
COc1ccsc1CNCC[C@@]1(c2ccccn2)CCOC2(CCCC2)C1 | -0.333% (inactive) | 
NC(=O)c1ncn2c1CN=C(c1ccccc1Br)c1cc(F)ccc1-2 | -14.3% (inactive) | 
Cc1ccc(-c2nc3ccc(C)cn3c2CC(=O)N(C)C)cc1 | -32.2% (inactive) | 
O=C(NC(=O)c1c(F)cccc1F)Nc1cc(Cl)c(OC(F)(F)C(F)C(F)(F)F)cc1Cl (stereo not given) | -13.4% (inactive) | 
C[C@@H]1O[C@@H](O[C@H]2CC[C@@]3(C)C(CC[C@@H]4C3CC[C@]3(C)[C@@H](C5=CC(=O)OC5)CC[C@]43O)C2)[C@H](O)[C@H](O)[C@H]1O (stereo not given in full) |  | 1.65 µM (active)
COC(=O)C1(C)CCC(=O)C2(C)c3c(O)cc(C(C)C)cc3C(O)C(OC(C)=O)C12 (stereo not given) | 22.9% (inactive) | 
COC(=O)C1(C)CCC(O)C2(C)c3c(O)cc(C(C)C)cc3C(O)C(OC(C)=O)C12 (stereo not given) | -9.16% (inactive) | 
C[C@]12CC[C@@H]3[C@@H](CCC4=CC(=O)CC[C@@H]43)[C@@H]1CC[C@@H]2OC(=O)CCc1ccccc1 | 7.88% (inactive) | 
CCOC(=O)C(c1c(O)c2ccccc2oc1=O)c1c(O)c2ccccc2oc1=O | -3.95% (inactive) | 
CC[C@@H](C)[C@@H]1NC(=O)[C@@H]2CCCN2C(=O)[C@@H](CC(O)CCl)OC(=O)CCNC(=O)[C@H](C)N(C)C(=O)[C@H](C(C)C)N(C)C1=O (stereo not given in full) (cyclo([NMeA][βAla][X5]P[aIle][NMeV])) | -10.7% (inactive) | 
C=C1C(=O)CC2OC2(C)CC2OC(=O)C(=C)C2C(O)C1OC(=O)/C(C)=C\C (stereo not given) |  | 18.6 µM (active)

SMILES | activation | Potency
C[N+]1(C)CCc2cc3c(cc2[C@H]1[C@@H]1OC(=O)c2c1ccc1c2OCO1)OCO3 | -3.8% (inactive) | 
CC(=O)O[C@H]1CC[C@H]2[C@@H]3CC[C@H]4CC(=O)C=C(C)[C@]4(C)[C@H]3CC[C@]12C | -6.33% (inactive) | 
CCCCCCn1c(=O)c(C(=O)Nc2ccc(C(=O)OCCC)cc2)c(O)c2ccccc21 | 4.3% (inactive) | 
CC1=CC2/C=C(\C)CCCC(O)/C=C/C(=O)OC23C(=O)NC(CC(C)C)C3C1C (stereo not given) | 1.79% (inactive) | 
CC1=CC2/C=C(\C)CCC(O)C(O)C(O)CC(=O)C23C(=O)NC(CC(C)C)C3C1C (stereo not given) | -32.8% (inactive) | 
O=c1[nH]c2ccccc2n1C1CCN(CCCC(c2ccc(F)cc2)c2ccc(F)cc2)CC1 | -35.4% (inactive) | 26.9 µM (active)
CC1=CC2/C=C(\C)CCC(O)C(O)/C=C/C(=O)OC23C(=O)NC(CC(C)C)C3C1C (stereo not given) | 0.763% (inactive) | 
Clc1ccccc1N1CCNCC1 | 28.8% (inactive) | 
c1ccc2c(c1)sc1ccccc12 | -5.02% (inactive) | 
NCC(O)c1cc(O)c(O)cc1F (stereo not given) | -23.1% (inactive) | 
COC(C)(C)CCCC(C)C/C=C/C(C)=C/C(=O)OC(C)C (stereo not given) | -11.9% (inactive) | 
CCN1C[C@]2(COC(=O)c3ccccc3N3C(=O)C[C@H](C)C3=O)CC[C@H](OC)[C@@]34[C@@H]5C[C@H]6[C@H](OC)[C@@H]5[C@](O)(C[C@@H]6OC)[C@](O)([C@@H](OC)[C@H]23)[C@@H]14 | 10.3% (inactive) | 
CN[C@@H]1C[C@@H](c2ccc(Cl)c(Cl)c2)c2ccccc21 | -33.4% (inactive) | 
NCCCP(=O)(O)O | -25.8% (inactive) | 
COP(=S)(OC)Oc1ccc(S(N)(=O)=O)cc1 | -28.8% (inactive) | 
COCC1(CO)C(=O)C2CCN1CC2 (stereo not given) | -22.4% (inactive) | 
CCCCC1C(=O)NC(=O)N(C2CCCCC2)C1=O (stereo not given) | 17% (inactive) | 
O=C1c2ccccc2C(=O)C1C(=O)C(c1ccccc1)c1ccccc1 | 24.3% (inactive) | 
CC(N)Cc1c[nH]c2ccc(O)cc12 (stereo not given) | -0.781% (inactive) | 
